Data on 67 compounds can be found in PubChem BioAssay AID504834 (National Center for Advancing Translational Sciences (NCATS), 2011).

The whole screen tested about 320,000 compounds, of which about 22,000 (6.9%) were called active. Entries that show only a call come without a potency. Not shown: some 27% with an inconclusive outcome. Calls follow the shape of the dose curve; as a rule, active = well fitted inhibition curve with a large enough effect; inconclusive = small, poorly fitted or top-dose-only effect, or another doubt; inactive = no such curve, though single readings can be large or run the other way. The sample as a whole holds a higher share of actives than the screen did.
Potency is read from the fitted curve at half-maximal effect.

The assay is described as follows: Primary qHTS for delayed death inhibitors of the malarial parasite plastid, 96 hour incubation. Conditions: P. falciparum luciferase reporter growth; series mostly up to 28.7 µM. The gist of the method: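 P. falciparum expressing integrated firefly luciferase grown in erythrocytes (2% hematocrit, 0.05% parasitemia final) with compounds for 96 hours at 37 C, 5% CO2. Growth inhibition read as loss of luminescence after adding luciferase detection reagent.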
(Quantitative high-throughput screening tests each substance at several concentrations.)
With `CC1CCN(C(=O)c2ccccc2NC(=O)Cc2ccccc2)CC1`, the Potency result was “inactive”.
For the compound `COc1ccc(CNC(=O)c2ccc(Br)s2)cc1OC`, the Potency entry is “inactive”.
For the compound `COc1ccc(S(=O)(=O)N(C)CC(=O)N2CCCC2)cc1`, the Potency entry was “inactive”.
Turning to `Cc1cc(C(C)(C)C)n2nc(C)c(-c3ccccc3)c2n1`, the Potency entry is “inactive”.
On to `CC(C)(C)n1ncc2c(=O)n(Cc3c(Cl)cccc3Br)cnc21`, for which the Potency result is “inactive”.
On to `CCN(CC)CCNC(=O)c1cc(S(C)(=O)=O)ccc1OC`, for which the Potency result is “inactive”.
Take `COc1ccc(CCNC(=S)N2CCN(S(=O)(=O)c3ccc(F)cc3)CC2)cc1`: the Potency was 2.94 µM (active).
With `Cc1ccc(Cc2cnc(NC(=O)/C(C#N)=C/c3ccc(-c4cccc([N+](=O)[O-])c4)o3)s2)cc1`, the Potency result is “inactive”.
Turning to `CCOC(=O)Cc1csc(NC(=O)CSc2nc(C)cc(=O)[nH]2)n1`, the Potency result is “inactive”.
For the compound `Cc1ccc(C(=O)NC2CCCC(C)C2C)cc1S(=O)(=O)N1CCCCC1` (configuration not stated), the Potency is 14.7 µM (active).
In the case of `COc1ccccc1NS(=O)(=O)c1ccc(C(=O)N2CCN(c3ccccc3O)CC2)cc1`, the Potency is 11.7 µM (active).
As for `COc1cccc(NC(=O)c2ccc(S(=O)(=O)N(C)C)cc2)c1`, the Potency result is “inactive”.
For `O=C(NNC(=O)c1cc(S(=O)(=O)N2CCCCC2)ccc1Cl)c1ccccc1O`, the Potency result was “inactive”.
For the compound `OC(c1nc2ccc(F)cc2[nH]1)C(O)c1nc2ccc(F)cc2[nH]1` (configuration not stated), the Potency entry was “inactive”.
For the compound `CC(C)OCCCNC(=O)c1cc(Sc2ccc(F)cc2)nc2ccccc12`, the Potency is 3.29 µM (active).
`COCCNC(=O)COc1ccccc1C`: the Potency entry is “inactive”.
`Cc1nc([N+](=O)[O-])cn1CC(=O)Nc1ccc(Cl)cc1`: the Potency entry is “inactive”.
Regarding `CCN1c2nc3c(C)cccn3c(=O)c2CC2(C(=O)N(C)C(=O)N(C)C2=O)C1C` (configuration not stated), the Potency is 3.29 µM (active).
Turning to `Cc1noc(C)c1C(=O)N1CCOCC1`, the Potency result is “inactive”.
With `COc1ccc(NC(=S)N2CCc3cc(OC)c(OC)cc3C2)cc1`, the Potency result is “inactive”.
Take `Cc1nn(Cc2ccccc2)c(C)c1C(=O)NCCCN1CCCC1=O`: the Potency result is “inactive”.
With `COc1ccc(-c2nnc(SCC(=O)c3ccco3)n2-c2ccccc2)cc1`, the Potency entry was “inactive”.
Take `O=C(CSc1ccc(-c2ccc(-n3cccn3)cc2)nn1)Nc1ccc([N+](=O)[O-])cc1`: the Potency entry is “inactive”.
Regarding `O=C(Oc1ccc(-c2nnco2)cc1)c1ccc(F)c(S(=O)(=O)N2CCOCC2)c1`, the Potency result was “inactive”.
Take `O=C(CSC1=Nc2ccccc2C2=NC(c3ccccc3)C(=O)N12)NCC1CCCO1` (configuration not stated): the Potency was 7.38 µM (active).
Turning to `Cc1ccc(NC(=O)NNC(=O)c2sccc2-n2cccc2)cc1`, the Potency entry was “inactive”.
With `Nc1nnc2c(C(F)(F)F)nc3ccccc3n12`, the Potency entry was “inactive”.
Same read-out and setting: the same measure for `CCOC(=O)c1c(NC(=O)/C=C/c2ccco2)sc(C)c1C`: 2.33 µM (active); for `O=C(OCC(=O)N1CCOCC1)c1ccc2ccccc2c1`: “inactive”; for `CC(=O)N1c2ccc(S(=O)(=O)N3CCCC(C(=O)Nc4cccc(Cl)c4)C3)cc2CC1C` (configuration not stated): “inactive”.
`Cc1cc(C)c(NC(=O)c2oc3ccccc3c2COc2ccccc2)c(C)c1`: the Potency was 5.22 µM (active).
For `O=c1c2ccccc2c(-c2ccccc2)nn1Cc1ccccc1`, the Potency entry is “inactive”.
As for `CCN1CCCC1CNC(=O)c1cc2cc(OC)c(OC)cc2[nH]1` (configuration not stated), the Potency result was “inactive”.
Consider `O=C(O)CSc1c2c(nc3cc(C(=O)Nc4cccc(C(F)(F)F)c4)ccc13)CCCC2`, for which the Potency entry is “inactive”.
Consider `CC(C)[C@H](NC(=O)N1c2ccccc2NC(=O)[C@@H]1C(C)C)C(=O)N[C@H](C(=O)O)c1ccccc1`, for which the Potency was 8.28 µM (active).
With `CCOc1ccc(N(CC(=O)NCCc2ccc(OC)cc2)S(C)(=O)=O)cc1`, the Potency result is “inactive”.
Consider `C/C(=N\NC(=O)Cc1ccccc1[N+](=O)[O-])c1cccnc1`, for which the Potency entry is “inactive”.
As for `O=C(Cc1c(Cl)cccc1Cl)NC1CC1`, the Potency result was “inactive”.
On to `COc1ccc(NS(=O)(=O)c2ccc3oc(SCC(N)=O)nc3c2)cc1`, for which the Potency result is “inactive”.
With `N#Cc1cc([N+](=O)[O-])ccc1NCC1CCCO1` (configuration not stated), the Potency result was “inactive”.
As to `O=S(=O)(NC1CC2CCC1C2)c1ccc(Cl)cc1` (configuration not stated), the Potency result was “inactive”.
Same read-out and setting: the same measure for `CCCN1C2CCCC1CC(NC(=O)NC13CC4CC(CC(C4)C1)C3)C2` (configuration not stated): “inactive”; for `COc1ccc(CCNC(=O)CCCCn2c(=O)[nH]c3ccccc3c2=O)cc1OC`: “inactive”; for `O=C(c1ccc(Cl)cc1)c1ccc(OCC(O)CN2CCCCC2)cc1` (configuration not stated): 2.33 µM (active).
As to `O=C(NNC(=O)c1cc(-c2ccccc2Cl)nc2ccccc12)c1csc(N2CCOCC2)n1`, the Potency entry is “inactive”.
With `CN(Cc1ccccc1)CC(O)COc1ccc(CNCc2cc3ccccc3s2)cc1` (configuration not stated), the Potency was 4.15 µM (active).
The same measure, in the same setting: as for `OC(COc1ccc(F)cc1Cl)CN1CCc2ccccc2C1` (configuration not stated), the entry is “inactive”; as for `Cc1cc2ccccc2n1CCC(=O)O`, “inactive”.
On to `CCOC(=O)N1CCN(C(=O)c2ccccc2N(Cc2ccccc2)S(=O)(=O)c2ccc(OC)cc2)CC1`, for which the Potency entry is “inactive”.
As to `O=C(O)Cc1csc(-c2cccc(Oc3ccccc3)c2)n1`, the Potency entry was “inactive”.
Regarding `O=C(NC1CCCC1)C1CC(=O)N(c2ccc(F)cc2)C1` (configuration not stated), the Potency entry is “inactive”.
Take `O=C1CCC(=O)N(c2ccccc2)N1`: the Potency result was “inactive”.
In the case of `CC(=O)N/C(=C\c1ccc(F)cc1)C(=O)NC(Cc1ccccc1)C(=O)O` (configuration not stated), the Potency entry was “inactive”.
`O=C1CN(C(=O)CN2C(=O)NC3(CCCCC3)C2=O)c2ccccc2N1`: the Potency was 14.7 µM (active).
Regarding `CCOC(=O)COc1ccc(Cl)cc1C1NC(=O)NC(C)=C1C(C)=O` (configuration not stated), the Potency entry was “inactive”.
Take `CN(C)S(=O)(=O)N1CCC(Oc2cccc(C(=O)NCCCC3CCCC3)c2)CC1`: the Potency entry is “inactive”.
On the same count and under the same terms, as for `COc1ccc(CCNc2nc(-c3cccc(NC(C)=O)c3)cs2)cc1OC`, the entry is “inactive”; as for `Cc1ccc2c(CN3CCN(S(=O)(=O)c4ccccc4C(F)(F)F)CC3)cc(=O)oc2c1`, 9.28 µM (active).
With `COc1ccccc1C(=O)NC(=S)Nc1ccccc1N1CCCCC1`, the Potency entry is “inactive”.
In the case of `CC(=O)N1CCN(C(=O)Nc2cccc(C(F)(F)F)c2)CC1`, the Potency entry is “inactive”.
`CN1/C(=c2/s/c(=C3/C(=O)N(c4ccccc4)NC3=Nc3ccccc3)n(C)c2=O)C(C)(C)c2ccccc21`: the Potency was 11.7 µM (active).
Take `Cc1cc(Cl)ccc1OCCCC(=O)NCc1ccccn1`: the Potency entry is “inactive”.
In the case of `O=C(Nc1cccc(Cl)c1N1CCOCC1)c1ccc2c(c1)OCCO2`, the activity change, negative = inhibition is 47.9% [at 5.75 µM] (inactive).
Consider `CNC[C@H](CC1CCCCC1)NC[C@H](NCCC1CCCC1)[C@H](C)O`, for which the Potency is 11.7 µM (active).
As to `Cc1cc(C(=O)OC(C)C(=O)NC2CCCCC2C)c(C)o1` (configuration not stated), the Potency entry is “inactive”.
With `CCOC(=O)c1c(-c2ccccc2)oc2cc(Br)c(O)cc12`, the Potency entry is “inactive”.
For `O=C(OCC(=O)c1cccs1)c1ccc([N+](=O)[O-])o1`, the Potency entry is “inactive”.
